# High-throughput results deposited in PubChem by National Center for Advancing Translational Sciences (NCATS).
# DT40 TDP1 CPT: qHTS for Inhibitors of human tyrosyl-DNA phosphodiesterase 1 (TDP1): qHTS in cells in presence of CPT; AID 686979, 2013; actives 12% (n = 420,000); chicken DT40 Tdp1-/-;hTDP1 cells + 20 nM CPT, ATP luminescence, 48 h; Potency, µM (top dose mostly 46.2 µM), inactives show at the top dose activity change, negative = growth inhibition, hits mostly inhibitors; also: potency is read from the fitted curve at half-maximal effect; nearly all actives have a fitted effect of over 55% in size
#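 Chicken DT40 Tdp1-/- cells stably complemented with human TDP1 were seeded at 400 cells/well in medium containing 20 nM camptothecin, exposed to pin-transferred compounds, and grown at 37 °C for at least 48 hr. Viability was read as ATP luminescence.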
# CtBP-E1A blk: qHTS Assay for Inhibitors of the CtBP/E1A Interaction. CtBP / adenovirus E1A interaction (AlphaScreen). AlphaScreen GST-E1A/His-CtBP binding, 1536-well; stronger effect = lower value. activity change, % (concentration not given with the values). actives 0.49% (n = 340,000). AID 651724, 2012; in the data active = activity change below about -65%; inconclusive = mostly about -30% to -63%
#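 Steps: dispense buffer (Tris pH 8.0, NaCl 300 mM, TCEP 1 mM, BSA, Tween 20); add 5X protein mix (GST-E1A, His-CtBP, 125 nM each); pin 23 nL compound; 2 h at 37 °C, dark; add 5X beads (50 ug/mL); 1 h; read.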
# DT40 TDP1 no CPT: qHTS for Inhibitors of human tyrosyl-DNA phosphodiesterase 1 (TDP1): qHTS in cells in absence of CPT. DT40 Tdp1-/- hTDP1 cells, no CPT, ATP luminescence, 48 h. Potency, µM (doses to about 46.2 µM), inactives show at the top dose activity change, negative = growth inhibition, usual class: inhibitors. actives 15% (n = 420,000); also: potency is read from the fitted curve at half-maximal effect; nearly all actives have a fitted effect of over 55% in size
#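 Growth of hTDP1-complemented DT40 Tdp1-knockout cells is measured by ATP luminescence after at least 48 hr compound exposure at 37 °C, with DMSO substituting for the 20 nM CPT used in the parallel screen.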
# Six1-Eya2 blk: qHTS Assay for Inhibitors of the Six1/Eya2 Interaction. actives 0.56% (n = 360,000). AID 651725, 2012. Homeobox protein SIX1 (Homo sapiens) + Protein phosphatase EYA2 (Homo sapiens), …. activity change, % (test concentration not listed). AlphaScreen GST-Six1/His-Eya2 binding, biochemical; stronger effect = lower value; in the data active = activity change below about -65%; inconclusive = mostly about -30% to -63%
#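 Compounds are tested against tagged Six1 and Eya2 proteins bridged by glutathione donor and nickel acceptor beads; after a one-hour incubation at 37 °C without light, AlphaScreen emission is recorded.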
# TDP1 block: qHTS Assay for Inhibitors of Tyrosyl-DNA Phosphodiesterase (TDP1); actives 0.28% (n = 350,000); Potency, µM (highest dose often 130 µM), inactives show at the highest dose activity change, negative = inhibition, actives largely listed as inhibitors; recombinant TDP1, AlphaScreen DNA substrate cleavage; Tyrosyl-DNA phosphodiesterase 1 (Homo sapiens), Q9NUW8; also: potency is read from the fitted curve at half-maximal effect; nearly all actives have a fitted effect of over 40% in size
#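 Compounds were preincubated with Tdp1 (1 nM final) for 15 min at room temperature before substrate (15 nM final) started a 5 min reaction; beads (10 ug/ml final) were then added for 10 min before AlphaScreen detection.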
# IL1B secr inh: qHTS for Inhibitors of Inflammasome Signaling: IL-1-beta AlphaLISA Primary Screen; THP-1 LPS/ATP IL-1B secretion, AlphaLISA, 16 h; stronger effect = lower value; AID 743279, 2014; activity change, % at 57.5 µM; actives 4.7% (n = 360,000); in the data active = activity change below about -50%; inconclusive = mostly about -30% to -49%
#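 THP-1 cells pretreated 1 hr with compounds (up to 57.5 uM final), then stimulated with LPS (250 ng/mL final) plus ATP (1.25 mM final); secreted IL-1B measured by AlphaLISA after 16 hr, decreased signal indicating inhibition.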
# * marks the source's active call; other numbers are inactive results; ? = inconclusive; nt = no result shown; [ ] = dose if it differs, or a comment. Only some compounds are listed: those with a hit (about 18% of all), similar ones and a draw of the others. Unless noted, calls follow the shape of the dose curve; as a rule, active = well fitted curve in the direction sought with a large enough effect; inconclusive = small, poorly fitted or top-dose-only effect, or another doubt; inactive = no such curve, though single readings can be large; an effect the other way counts as inactive or inconclusive. % is scaled to controls: 0 for no effect and ±100 for the full control effect.
SMILES,DT40 TDP1 CPT,CtBP-E1A blk,DT40 TDP1 no CPT,Six1-Eya2 blk,TDP1 block,IL1B secr inh
CCn1cc(C(=O)N2CCN(c3cc(Cl)ccc3C)CC2)c(=O)c2cc(S(=O)(=O)N3CCCCC3)ccc21,?,nt,?,nt,2%,nt
COc1ccc(NC(=O)Cn2c(=O)oc3cc(S(=O)(=O)N4CCC(C)CC4)ccc32)c(OC)c1,21µM*,nt,8.2µM*,nt,4%,nt
C/C(=N\NC(=O)C(O)c1ccccc1)c1ccc(Cl)cc1 (centres undefined),-4%,-2,-12%,4,4%,-23
COc1ccc2nc(C)cc(SCC(=O)N/N=C/c3ccc(O)cc3O)c2c1,?,-70*,?,-74*,1%,?
CC(=O)OC1CCC2(C)C(CCC3C4CC=C(C(C)=O)C4(C)OC(=O)CC32)C1 (centres undefined),2.3µM*,2,2.1µM*,?,nt,-107*
CC(=O)Oc1ccccc1N(C(C)=O)S(=O)(=O)c1ccc(C)cc1,-12%,8,-2%,5,5%,0
CC(C)(C)OC(=O)N1CCC(C(=O)Nc2cccc(C(=O)NC3CC3)c2)CC1,-24%,3,-7%,3,nt,-10
CN(C(=O)c1ccc(NC(=O)Cc2cccc(NC(=O)C3CCCN(C(=O)C4CC4)C3)c2)cc1)C1CCCC1 (centres undefined),?,-4,-29%,-2,0%,16
CC1CCN(C(=O)c2ccc(Br)c(S(=O)(=O)N3CCOCC3)c2)CC1,-4%,6,?,-4,-1%,2
Cc1cc(O)c(C(C)C)cc1N=Cc1cc([N+](=O)[O-])ccc1O,23µM*,-14,16µM*,1,9%,2
COC(=O)c1cc(C(=O)c2cc(F)ccc2O)cn2c(=O)c3c(C)c(C)sc3nc12,4.1µM*,-18,-24%,-5,nt,-6
CSc1ccccc1NC(=O)Nc1ccc(Cl)cc1,21µM*,-19,-30%,-1,-4%,?
CC(C)[N+](C)(C)CC(O)COc1cccc2ccccc12 (centres undefined),9%,nt,-22%,nt,-2%,nt
COc1ccc2c(c1)OC/C(=C\c1ccc(OC)c(O)c1)C2=O,1.5µM*,nt,1µM*,nt,15%[56.1 µM],nt
COc1cc(C)c(CN2CCOc3ccc(C(O)c4cccnc4)cc3C2)cc1C (centres undefined),-5%[9.04 µM],nt,18µM*,nt,nt,nt
Cc1cccc(CC(=O)Nc2ccc3nc(N4CCC(C)CC4)cc(C)c3c2)c1,21µM*,nt,15µM*,nt,6%,nt
O=C1CC(N2CCN(Cc3ccccc3)CC2)C(=O)N1 (centres undefined),-2%,nt,4%,1,-2%,6
CCCCNc1c(-c2cccc(OC)c2)nc2nc(C)cc(C)n12,18µM*,5,16µM*,-8,nt,22
Cc1ccc2[nH]c(-c3ccccc3)c(CN3CCCC3)c(=O)c2c1,16%,10,-19%,0,3%,-5
COc1cc(/C=N/Nc2nc(Nc3ccccc3)nc(N3CCCCC3)n2)ccc1OCC(=O)O,?,-1,?,-2,6%,6
N#Cc1c(N2CCCCC2)nc(N)c2c(N)nc3c(c12)CC(c1ccccc1)O3 (centres undefined),?,9,11µM*,13,0%,-9
